In PubChem BioAssay:
Activity calls are given as the source filed them.

How the values were obtained:
Albumin (Bos taurus) = Albumin (Bos taurus) (UniProt P02769); test: compounds binding labelled BSA control protein – biochemical, small-molecule microarray, Alexa647 label, 635/667 nm fluorescence, artefact control for SMM control protein annotation, profiling panel (AID 1118); conditions: BSA-A647 binding, fluorescence 635 nm, higher = more signal;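 note: score merges 667 nm emission intensity and signal-to-noise per printed compound spot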
Albumin (Bos taurus), sequence (P02769 whole entry, looked up): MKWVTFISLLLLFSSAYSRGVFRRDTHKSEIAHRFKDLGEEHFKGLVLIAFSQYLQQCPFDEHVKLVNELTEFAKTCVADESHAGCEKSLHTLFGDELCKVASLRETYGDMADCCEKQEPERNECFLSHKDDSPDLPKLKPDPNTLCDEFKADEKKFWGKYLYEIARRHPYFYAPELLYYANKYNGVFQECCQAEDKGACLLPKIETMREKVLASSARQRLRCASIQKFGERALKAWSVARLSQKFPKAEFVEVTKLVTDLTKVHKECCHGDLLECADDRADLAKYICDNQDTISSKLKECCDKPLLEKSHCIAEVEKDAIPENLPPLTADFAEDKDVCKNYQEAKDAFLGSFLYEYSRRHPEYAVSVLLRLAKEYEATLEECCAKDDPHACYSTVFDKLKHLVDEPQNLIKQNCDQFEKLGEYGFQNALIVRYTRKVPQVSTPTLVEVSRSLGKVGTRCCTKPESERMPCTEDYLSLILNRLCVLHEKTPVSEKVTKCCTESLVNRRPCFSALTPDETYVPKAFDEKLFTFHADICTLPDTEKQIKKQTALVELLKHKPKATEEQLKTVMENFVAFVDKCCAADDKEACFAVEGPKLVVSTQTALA

[1] = probe aXIP binding to arrayed compounds – biochemical, NeuroSMM set, 635/667 nm fluorescence, primary screen (AID 1119); conditions: small-molecule microarray, higher = more signal, called active from +8 up or from −8 down;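 note: probe is the protein aXip251-270 applied at 1 µg/mL to compound-printed slides; binding of probe to printed compounds measured as 667 nm fluorescence plus signal to noise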
[2] = probe aNOTCH3 binding on compound microarray – biochemical, small-molecule microarray, 635/667 nm fluorescence, primary screen (AID 1120); conditions: higher = more signal;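 note: probe is a biotin-tagged antibody raised against NOTCH3 rather than NOTCH3 protein; score merges spot fluorescence near 667 nm with spot signal to noise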
[3] = probe aNOTCH2 binding on compound microarray – biochemical, small-molecule microarray, 635/667 nm fluorescence, primary screen (AID 1121); conditions: higher = more signal;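 note: score merges feature fluorescence read at 667 nm with its signal to noise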
[4] = target: Carbonic anhydrase 2 (Homo sapiens) (UniProt P00918); test: compounds binding carbonic anhydrase 2 – biochemical, small-molecule microarray, Alexa647-labelled CAII, profiling panel (AID 1122); conditions: CAII-A647 binding fluorescence, higher = more signal
[5] = COS7 lysate on small-molecule microarray, probe aHis, 635 nm (AID 1123); conditions: COS7 cell lysate, fluorescence, higher = more signal;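 note: z-score combines 667nm fluorescence intensity with signal-to-noise per printed compound spot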
[6] = probe aLAP1 signal on lysate-treated microarray – cell lysate, small-molecule microarray, COS7 lysate, primary screen (AID 1124); conditions: probe aLAP1, fluorescence, higher = more signal;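 note: lysate comes from COS7 cells expressing LAP1 and is applied at 0.3 µg/mL; score merges spot fluorescence near 667 nm with signal-to-noise over triplicate slides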
Sam68 (KHDRBS1) = test: compounds binding KHDRBS1 protein – biochemical, small-molecule microarray, 635 nm fluorescence, primary screen (AID 1125); conditions: higher = more signal;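 note: score merges 667 nm channel intensity with signal to noise over triplicate slides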
[7] = tested on: Chordin-like protein 2 (CHRDL2); test: compounds binding chordin-like 2 – biochemical, small-molecule microarray, 635 nm fluorescence, primary screen (AID 1126); conditions: fluorescence 635 nm, higher = more signal;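 note: printed compound slides probed with Chrdl2 protein at 4 µg/mL for 1 h at 4 C; score merges 667 nm emission intensity with signal to noise over three replicate slides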
[8] = target: Concanavalin-A (Canavalia ensiformis) (UniProt P02866); test: compounds binding concanavalin A lectin – biochemical, small-molecule microarray, Alexa647 label, 635 nm, artefact control for SMM control protein annotation, primary screen (AID 1127); conditions: ConA-A647 binding fluorescence, higher = more signal;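 note: z combines 667 nm emission intensity with signal-to-noise across three replicate slides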
Concanavalin-A (Canavalia ensiformis), sequence (P02866 whole entry, looked up): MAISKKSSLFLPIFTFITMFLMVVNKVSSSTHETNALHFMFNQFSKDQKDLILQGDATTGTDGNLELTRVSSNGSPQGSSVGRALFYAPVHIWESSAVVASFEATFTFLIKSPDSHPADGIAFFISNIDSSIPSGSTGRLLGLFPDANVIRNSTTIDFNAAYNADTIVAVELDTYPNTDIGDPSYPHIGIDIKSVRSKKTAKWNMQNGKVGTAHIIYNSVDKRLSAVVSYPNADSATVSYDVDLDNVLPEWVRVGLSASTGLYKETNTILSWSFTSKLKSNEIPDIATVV

[9] = compounds binding Alexa647 anti-His antibody – biochemical, small-molecule microarray, 635 nm fluorescence, artefact control for SMM control protein annotation, primary screen (AID 1128); conditions: higher = more signal;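 note: score merges feature fluorescence with signal-to-noise for each printed compound spot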
[10] = tested on: Human papillomavirus type 1a E7 protein (residues 1-88); test: HPV1a E7 small-molecule binders, primary screen, biochemical, small-molecule microarray, residues 1-88, 635 nm (AID 1129); conditions: small-molecule microarray binding, fluorescence 635 nm; higher = more signal
[11] = target: Focal adhesion kinase 1 (Homo sapiens) (UniProt Q05397); test: PTK2 protein binding on printed compound slides – biochemical, small-molecule microarray, 635/667 nm fluorescence, BSA, DTT, primary screen (AID 1130); conditions: 635 nm fluorescence, higher = more signal;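 note: composite of spot emission at 667 nm and signal to noise over triplicate slides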
Focal adhesion kinase 1 (Homo sapiens), sequence (Q05397 whole entry, looked up): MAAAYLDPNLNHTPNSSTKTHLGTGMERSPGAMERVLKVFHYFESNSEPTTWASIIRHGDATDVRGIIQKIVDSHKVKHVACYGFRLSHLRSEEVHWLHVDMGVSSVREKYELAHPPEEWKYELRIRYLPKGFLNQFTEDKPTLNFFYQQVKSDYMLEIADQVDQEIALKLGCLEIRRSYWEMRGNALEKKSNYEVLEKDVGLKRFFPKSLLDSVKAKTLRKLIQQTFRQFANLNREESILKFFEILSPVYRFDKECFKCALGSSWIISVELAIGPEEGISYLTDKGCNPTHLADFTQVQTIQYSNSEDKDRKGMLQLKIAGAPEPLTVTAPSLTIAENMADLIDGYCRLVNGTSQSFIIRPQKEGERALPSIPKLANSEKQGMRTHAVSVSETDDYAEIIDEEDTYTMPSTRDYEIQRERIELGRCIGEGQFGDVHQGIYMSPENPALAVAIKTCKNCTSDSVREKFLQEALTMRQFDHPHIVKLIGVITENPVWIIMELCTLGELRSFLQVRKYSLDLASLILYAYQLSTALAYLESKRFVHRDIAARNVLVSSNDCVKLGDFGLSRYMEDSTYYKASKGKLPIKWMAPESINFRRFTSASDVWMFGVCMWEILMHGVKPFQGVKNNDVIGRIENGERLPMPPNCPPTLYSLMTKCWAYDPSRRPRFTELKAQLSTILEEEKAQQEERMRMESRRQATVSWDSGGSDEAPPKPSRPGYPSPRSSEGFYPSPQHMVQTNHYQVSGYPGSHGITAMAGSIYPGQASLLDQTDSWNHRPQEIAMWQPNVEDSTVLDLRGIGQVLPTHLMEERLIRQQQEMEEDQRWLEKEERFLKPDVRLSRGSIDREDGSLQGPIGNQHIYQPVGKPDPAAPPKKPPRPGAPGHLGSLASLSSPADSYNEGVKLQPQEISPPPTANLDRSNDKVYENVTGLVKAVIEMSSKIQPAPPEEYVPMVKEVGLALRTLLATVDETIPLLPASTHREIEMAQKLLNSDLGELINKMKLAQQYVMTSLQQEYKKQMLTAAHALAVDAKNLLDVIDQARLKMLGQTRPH

[12] = tested on: Fibrinogen (Alexa647-labelled); test: Alexa647-fibrinogen binding to printed small molecules – biochemical, small-molecule microarray, 635/667 nm fluorescence, artefact control for SMM control-protein annotation, profiling panel (AID 1131); conditions: fibrinogen-A647 binding fluorescence, higher = more signal;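 note: z-score merges 667 nm fluorescence with per-spot signal-to-noise over triplicate slides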
[13] = target: Follistatin (Homo sapiens) (UniProt P19883); test: FST protein binding to printed compounds – biochemical, small-molecule microarray, 635/667 nm fluorescence, primary screen (AID 1132); conditions: 635 nm fluorescence, higher = more signal
Follistatin (Homo sapiens), sequence (P19883 whole entry, looked up): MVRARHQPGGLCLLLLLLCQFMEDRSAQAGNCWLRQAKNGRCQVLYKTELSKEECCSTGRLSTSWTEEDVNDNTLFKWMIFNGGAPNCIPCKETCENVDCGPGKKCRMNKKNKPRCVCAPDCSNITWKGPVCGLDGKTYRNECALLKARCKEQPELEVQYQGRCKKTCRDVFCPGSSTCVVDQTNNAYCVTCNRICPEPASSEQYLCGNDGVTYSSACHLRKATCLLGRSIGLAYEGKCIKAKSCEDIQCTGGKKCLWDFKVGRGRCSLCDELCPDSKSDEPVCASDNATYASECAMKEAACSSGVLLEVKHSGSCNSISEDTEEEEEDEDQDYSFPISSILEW

[14] = target: Fibroblast growth factor 2 (Homo sapiens) (UniProt P09038); test: basic fibroblast growth factor binding to printed compounds – biochemical, small-molecule microarray, 635/667 nm fluorescence, primary screen (AID 1133); conditions: FGF2, fluorescence 635/667, higher = more signal
Fibroblast growth factor 2 (Homo sapiens), sequence (P09038 whole entry, looked up): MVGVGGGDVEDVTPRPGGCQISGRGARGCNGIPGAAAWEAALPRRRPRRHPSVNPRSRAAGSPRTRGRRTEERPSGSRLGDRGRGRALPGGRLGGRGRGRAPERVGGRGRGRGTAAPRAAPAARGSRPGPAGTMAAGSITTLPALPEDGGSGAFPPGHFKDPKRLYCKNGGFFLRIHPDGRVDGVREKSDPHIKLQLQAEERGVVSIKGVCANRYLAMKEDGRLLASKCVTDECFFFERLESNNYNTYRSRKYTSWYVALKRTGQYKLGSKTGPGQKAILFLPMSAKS

[15] = JC-1 mitochondrial potential readout, lung cancer cells – cell-based, A549, JC-1 fluorescence, basal, 24 h, 100 nL, profiling panel (AID 1138); conditions: higher = more signal;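 note: A549 lung adenocarcinoma cells under basal conditions with no added stimulus; test concentration not given here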
Lefty1 = Lefty1 protein binding to printed compounds – biochemical, small-molecule microarray, 635/667 nm fluorescence, primary screen (AID 1139); conditions: fluorescence 635/667, higher = more signal
[16] = tested on: wheat germ agglutinin (Triticum aestivum), Alexa647-labelled; test: Alexa647-WGA lectin binding to printed small molecules – biochemical, small-molecule microarray, 635/667 nm fluorescence, artefact control for SMM control-protein annotation, profiling panel (AID 1140); conditions: WGA-A647 binding, 635 nm fluorescence, higher = more signal;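 note: score merges 667 nm feature emission with signal to noise over triplicate slides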
[17] = target: Luciferin 4-monooxygenase (Photinus pyralis) (UniProt P08659); test: inhibition of purified Photinus pyralis luciferase – biochemical, luminescence, purified enzyme, 2006 set, primary screen (AID 1141); conditions: purified firefly luciferase, SteadyGlo luminescence, 30 min; higher = more signal, called active from +8 up or from −8 down;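 note: cell-free assay with purified firefly luciferase at 100 ng per well in PBS; test concentration not given here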
Luciferin 4-monooxygenase (Photinus pyralis), sequence (P08659 whole entry, looked up): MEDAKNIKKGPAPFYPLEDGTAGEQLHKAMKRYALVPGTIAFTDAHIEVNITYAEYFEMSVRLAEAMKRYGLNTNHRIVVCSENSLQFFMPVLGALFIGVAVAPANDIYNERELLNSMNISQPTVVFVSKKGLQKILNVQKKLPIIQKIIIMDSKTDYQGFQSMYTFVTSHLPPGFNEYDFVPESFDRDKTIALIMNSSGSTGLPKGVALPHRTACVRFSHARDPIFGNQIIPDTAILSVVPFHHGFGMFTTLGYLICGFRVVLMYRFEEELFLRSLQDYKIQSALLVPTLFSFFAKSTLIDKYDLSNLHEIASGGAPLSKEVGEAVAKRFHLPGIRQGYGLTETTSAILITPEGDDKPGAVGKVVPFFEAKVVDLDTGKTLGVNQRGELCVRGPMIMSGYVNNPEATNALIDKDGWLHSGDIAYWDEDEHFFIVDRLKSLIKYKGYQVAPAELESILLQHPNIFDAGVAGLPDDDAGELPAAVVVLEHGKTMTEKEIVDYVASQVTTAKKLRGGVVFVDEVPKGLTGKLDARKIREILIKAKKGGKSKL

Row | SMILES | composite z-score (Albumin (Bos taurus)) | composite Z-score [1] | composite z-score [2] | composite z-score [3] | composite z-score [4] | composite z-score [5] | composite z-score [6] | composite z-score (Sam68 (KHDRBS1)) | composite z-score [7] | composite z-score [8] | composite z-score [9] | composite z-score [10] | composite z-score [11] | composite z-score [12] | composite z-score [13] | composite z-score [14] | z-score [15] | composite z-score (Lefty1) | composite z-score [16] | z-score [17]
1 | C=C1C(=O)C=C2CN(C(=O)c3ccccc3)[C@@](Cc3ccc(OC)cc3)(C(=O)OC)[C@@H]12 | 1.07 | 0.579 (inactive) | 0.711 | 0.11 | 0.523 | 3.32 | 0.471 | 1.3 | -0.639 | 1.14 | 1.07 | 1.26 | 0.408 | 1.02 | 1.29 | -0.0686 | -0.322 | 0.381 | 1.13 | 3.22 (inactive)
2 | O=C1C[C@@](C(=O)NCc2ccccc2)(c2ccc([N+](=O)[O-])cc2)[C@@H](c2ccc(CO)cc2)N1C1CCCCC1 | -0.77 | 1.06 (inactive) | 0.14 | 0.0847 | 0.317 | 2.89 | 1.76 | 1.03 | 0.575 | 1.07 | 1.25 | 1.15 | 1.02 | 0.955 | 1.12 | 1.05 | 0.966 | 0.294 | 0.706 | -0.238 (inactive)
3 | COC(=O)[C@@]1(Cc2ccc(OC)cc2)[C@H]2c3cc(C(=O)N(C)C)[nH]c3C[C@H]2CN1C(=O)c1ccccc1 | 0.0277 | 0.184 (inactive) | -0.0477 | 0.013 | 0.742 | 0.1 | -0.106 | -1.13 | -0.372 | 0.0575 | 0.279 | -0.154 | 0.0999 | 0.804 | -0.205 | -0.738 | 0.638 | -0.275 | 0.895 | 0.0806 (inactive)
4 | COC(=O)c1cccc([C@H]2OC(=CC(=O)OC(C)C)C[C@@H](c3cccc(C(=O)OC)c3)O2)c1 | 0.937 | 0.587 (inactive) | 0.455 | -0.118 | 0.745 | 1.78 | 0.93 | 1.29 | -0.338 | 1.2 | 1.51 | 1.24 | 1.09 | 1 | 1.11 | 0.748 | -0.562 | 0.679 | 0.961 | -1.74 (inactive)
5 | C=C(CCCC)/C(=C/C[C@@H](OC(C)=O)c1ccc(CO)o1)c1cnc2ccccc2c1 | 0.333 | -0.117 (inactive) | 0.185 | -0.0684 | 0.476 | 1.45 | 1.17 | 1.3 | 1.03 | 0.875 | 1.12 | 1.21 | 0.119 | 0.948 | 1.31 | 1.54 | -0.587 | 1.51 | 1.27 | -3.09 (inactive)
6 | CCOC(=O)C[C@H]1[C@H](OC(=O)Cc2ccc3c(c2)OCO3)[C@@H](NC(=O)Cc2ccc(OC)cc2)c2cc(OCCCO)ccc2N1C(=O)Cc1ccc(OC)cc1 | 0.635 | 0.472 (inactive) | -0.143 | -0.172 | 0.263 | 0.428 | 0.0995 | 0.323 | -0.0366 | -0.117 | 0.247 | 0.173 | -0.113 | 0.239 | -0.147 | -0.0689 | 1.39 | 0.0681 | -0.002 | -0.127 (inactive)
7 | CN1C(=O)C2C=CC(C(O)c3ccc(-c4ccccc4)s3)N(NC(=O)OC(C)(C)C)C2C1=O (stereo not given) | 0.886 | 0.43 (inactive) | 0.435 | 0.164 | 0.689 | 1.65 | 0.714 | 1.23 | 0.0094 | 0.996 | 0.847 | 1.14 | 0.154 | 1.04 | 0.807 | 0.498 | 0.237 | -0.0773 | 0.904 | 0.626 (inactive)
8 | C=CCOC(=O)[C@H]1[C@@H]2C(=O)O[C@@H](c3ccccc3)[C@@H](c3ccccc3)N2[C@@H](c2ccc(OCCOC(=O)[C@H]3C[C@H]4C(=O)N[C@@H](CC(C)C)C(=O)N4[C@H]3c3ccc(O)cc3)cc2)[C@]12C(=O)Nc1ccccc12 | -1.5 | 0.0398 (inactive) | 0.0695 | -0.0666 | 0.368 | 1.74 | 0.878 | 1.31 | 1.26 | 1.06 | 0.1 | 1.26 | 0.66 | 0.8 | 1.36 | 1.79 | -1.48 | 1.39 | 0.624 | -0.782 (inactive)
9 | CCCCCCc1nc(Cc2cc(OC)c(OC)c(OC)c2)cc2c1[Si](C(C)C)(C(C)C)O[C@H]2c1ccccc1 | -0.261 | 0.688 (inactive) | -0.0647 | -0.166 | -0.117 | -0.327 | -0.589 | 0.523 | 0.52 | 0.118 | 0.0156 | 0.0994 | -0.148 | 0.146 | 0.571 | 0.675 | 0.216 | 0.845 | -0.17 | 0.555 (inactive)
10 | COC(=O)[C@@]1(Cc2ccc(F)cc2)[C@H]2c3cc(C(=O)N(C)C)n(CCc4ccc(O)c(O)c4)c3C[C@H]2CN1C(=O)c1ccccc1 | 0.508 | 0.964 (inactive) | 0.0807 | 0.256 | 0.863 | 3.26 | 0.541 | 0.0409 | -0.938 | 0.227 | -0.0012 | 1.18 | 0.512 | 0.823 | -0.123 | -0.72 | 0.987 | -0.08 | 0.528 | 0.569 (inactive)
11 | CCCC=C(CCC)[C@@H](NC(=O)OCC(C)C)c1ccc(C(=O)OC)cc1 | -0.0782 | -0.773 (inactive) | -0.0328 | -0.15 | 0.133 | 0.141 | 0.35 | 0.687 | 0.436 | 0.256 | 0.403 | 0.717 | 1.16 | 0.441 | -0.133 | 0.462 | 0.744 | 0.704 | 0.0477 | 2.34 (inactive)
